{"source": "PubChem BioAssay AID1117361", "about": "(Southern Research Institute, 2015)", "note": "In all, about 3,600 compounds went through this assay and about 900 (25%) were called active. How the calls were made is not given here. Only a sample is shown. Entries that show only a call come without a potency. Potency and affinity values are given separately."}
{"biological_target": "Protein Tat (Human immunodeficiency virus type 1 group M subtype B (isolate HXB2)) (UniProt P04608)", "test": "inhibitors of Tat binding to TAR RNA, dose response, counter-screen for Vif-APOBEC3G degradation inhibitor project, biochemical, fluorescence polarization, FAM-labeled TAR RNA (AID 1117361)", "details": "outcome: at 100 µM (top of the series) unless noted; series mostly up to 100 µM"}
{"smiles": "Cc1c(-c2ccccc2)nc2ccccc2c1C(=O)O", "outcome": "inactive"}
{"smiles": "Cc1cc(C#N)c2ccccc2n1", "outcome": "inactive"}
{"smiles": "CCCCOc1ccc(C(=O)OC(C)CN(C)C)cc1", "note": "(stereo not drawn)", "outcome": "inactive"}
{"smiles": "CCC(=O)Nc1cccc(Oc2nc(C)cc(C)c2C#N)c1", "outcome": "inactive"}
{"smiles": "Clc1ncnc2scc(-c3ccccc3)c12", "outcome": "inactive"}
{"smiles": "Cc1nn(Cc2ccccc2)c(C)c1NC(=O)c1cc(-c2ccc3c(c2)OCO3)on1", "outcome": "inactive"}
{"smiles": "O=C(OCc1ccc(Cl)cc1)c1cnccn1", "outcome": "inactive"}
{"smiles": "Cc1ccccc1CS(=O)(=O)CCC(=O)NCCN1CCN(c2cccc(Cl)c2)CC1", "outcome": "inactive"}
{"smiles": "O=C(CN1CCN(c2nc(-c3ccccc3)cs2)CC1)Nc1ccc2c(c1)OCO2", "outcome": "inactive"}
{"smiles": "NNC(=O)CCN1CCN(C(c2ccccc2)c2ccccc2)CC1", "outcome": "inactive"}
{"smiles": "CCOC(=O)CSc1ncnc2c1cnn2-c1ccc(C)cc1", "outcome": "inactive"}
{"smiles": "COc1ccc(-n2nnnc2-c2ccccc2)cc1", "outcome": "inactive"}
{"smiles": "COc1cnc(SCc2c(Cl)cccc2Cl)nc1Cl", "outcome": "inactive"}
{"smiles": "Clc1c(-c2nnc3n2CCC3)sc2ccccc12", "outcome": "inactive"}
{"smiles": "CC(NC(=O)CSc1nnc2n1CCCCC2)c1ccccc1Cl", "note": "(stereo not drawn)", "outcome": "inactive"}
{"smiles": "Cc1cc2cc3c(=O)[nH]c(=O)nc-3n(CC(O)C(O)C(O)CO)c2cc1C", "note": "(stereo not drawn)", "outcome": "inactive"}
{"smiles": "CCCn1nc(NC(=O)c2ccccn2)c2cc3cc(C)ccc3nc21", "outcome": "inactive"}
{"smiles": "O=C1COc2ccc(C(=O)CSc3nnc(-c4cccs4)n3Cc3ccccc3)cc2N1", "outcome": "inactive"}
{"smiles": "COc1cc2ccccc2cc1C(=O)N1CCN(c2ccccc2O)CC1", "outcome": "inactive"}
{"smiles": "CCOCCNC(=O)c1ccccc1C(=O)NCCOCC", "outcome": "inactive"}
{"smiles": "COc1ccc(Oc2nc(C)cc(C)c2C#N)cc1", "outcome": "inactive"}
{"smiles": "COC(=O)COn1c(-n2nc(C)cc2C)nc2ccccc2c1=O", "outcome": "inactive"}
{"smiles": "Cc1ccc(S(=O)(=O)n2ccc(=O)[nH]2)cc1", "outcome": "inactive"}
{"smiles": "CCOC(=O)c1c(NC(=O)c2cc(CC(C)C)on2)sc(C(C)=O)c1C", "outcome": "inactive"}
{"smiles": "CCN(CC)C(=O)c1sc(NC(=O)c2ccc3c(c2)OCO3)c(C#N)c1C", "outcome": "inactive"}
{"smiles": "O=C(COC(=O)C12CC3CC(CC(Br)(C3)C1)C2)Nc1ccc2[nH]c(=O)[nH]c2c1", "outcome": "inactive"}
{"smiles": "COc1cc(CC(=O)NCC(C)(C)N2CCOCC2)cc(OC)c1OC", "outcome": "inactive"}
{"smiles": "CCC(Sc1nc(-c2ccccc2)cc(=O)[nH]1)C(=O)O", "note": "(stereo not drawn)", "outcome": "inactive"}
{"smiles": "N#C/C=C\\Oc1ccc(Cl)cc1N", "outcome": "inactive"}
{"smiles": "COc1ccccc1OCCOc1ccccc1/C=N/n1cnnc1", "outcome": "inactive"}
{"smiles": "Cc1c(C(=O)N2CCN(c3ccccc3F)CC2)sc2nc(-c3ccccc3)cn12", "outcome": "inactive"}
{"smiles": "CN(c1ccc(C(=O)N2CCc3ccccc3C2)cc1)S(C)(=O)=O", "outcome": "inactive"}
{"smiles": "COc1ccc(C)cc1NC(=O)COC(=O)CCC(=O)c1cccs1", "outcome": "inactive"}
{"smiles": "CCCn1nc2cc(C(=O)NCc3ccc4c(c3)OCO4)ccc2c1OCC", "outcome": "inactive"}
{"smiles": "CCn1c(N)c(C(=O)NCc2ccc3c(c2)OCO3)sc1=S", "outcome": "inactive"}
{"smiles": "CCOC(=O)c1c(C)c(/C=N/Nc2ccccc2)n(C)c1C", "outcome": "inactive"}
{"smiles": "COC(=O)C1=C(O)/C(=C\\c2ccc(CNC(=O)C(=O)Nc3ccc(C)c(C)c3)o2)N=C1C", "outcome": "inactive"}
{"smiles": "COC(=O)C1=C(O)/C(=C/c2cccc(OC)c2O)N=C1C", "outcome": "inactive"}
{"smiles": "CCC(C)Nc1nc2c(c(=O)[nH]c(=O)n2C)n1CCC(C)C", "note": "(stereo not drawn)", "outcome": "inactive"}
{"smiles": "COC(=O)c1cn[nH]c1NC(=S)Nc1ccc(C)cc1Cl", "outcome": "inactive"}
{"smiles": "CCCCNC(=O)C1CCCN(S(=O)(=O)c2ccc(-n3cnnn3)cc2)C1", "note": "(stereo not drawn)", "outcome": "inactive"}
{"smiles": "CCN(CC)c1ccc(C2C3CCCCC3(O)CCN2CC(=O)Nc2ccccc2)cc1", "note": "(stereo not drawn)", "outcome": "inactive"}
{"smiles": "COc1ccccc1NC(=O)c1cc2ccccc2o/c1=N\\O", "outcome": "inactive"}
{"smiles": "CC1CN(S(=O)(=O)c2cc(C(=O)NCc3ccncc3)ccc2Cl)CC(C)O1", "note": "(stereo not drawn)", "outcome": "inactive"}
{"smiles": "Cc1ccc(Cn2ccc(NC(=O)c3cc(-c4cccc(Cl)c4)on3)n2)cc1", "outcome": "inactive"}
{"smiles": "COc1ccc(NC(=O)C2CCCNC2)cc1OCC(C)C", "note": "(stereo not drawn)", "outcome": "inactive"}
{"smiles": "O=c1c2c(nc(NCCO)n1CC1CCCCC1)-c1ccccc1CC21CCCC1", "outcome": "inactive"}
{"smiles": "CC(Sc1nnnn1C)C(=O)Nc1ccccc1-c1ccccc1", "note": "(stereo not drawn)", "outcome": "inactive"}
{"smiles": "CCOC(=O)CCC(=O)N1CCNC(=O)C1", "outcome": "inactive"}
{"smiles": "CCNC(=O)c1ccc(-n2nc(C(F)(F)F)c3c2CCCC3)cc1", "outcome": "inactive"}
{"smiles": "CS(=O)(=O)c1ccc2nnn(OCC(=O)Nc3cccc(C#N)c3)c2c1", "outcome": "inactive"}
{"smiles": "Cc1cccc2c1NC1(CCCC1)CC2C", "note": "(stereo not drawn)", "outcome": "inactive"}
{"smiles": "O=C(NCCCN1CCOCC1)C1CC(=O)N(CCc2ccccc2)C1", "note": "(stereo not drawn)", "outcome": "inactive"}
{"smiles": "CCN(CC)c1ccc(NC(=O)c2c(C)noc2C)cc1", "outcome": "inactive"}
{"smiles": "O=C(c1ccc2c(c1)[nH]c(=S)n1c3ccccc3nc21)N1CCN(c2cccc(Cl)c2)CC1", "outcome": "inactive"}
{"smiles": "COc1ccc(S(=O)(=O)N2CCC(C(=O)NCc3cccnc3)CC2)cc1Cl", "outcome": "inactive"}
{"smiles": "COc1cc(NC(=O)c2cc3nc(-c4ccccc4)cc(-c4ccccc4)n3n2)cc(OC)c1OC", "outcome": "inactive"}
{"smiles": "CC(=O)c1cccc(NC(=O)CC2Oc3ccc(C)cc3NC2=O)c1", "note": "(stereo not drawn)", "outcome": "inactive"}
{"smiles": "O=C(CCNS(=O)(=O)c1ccc(Cl)cc1)NCc1cccnc1", "outcome": "inactive"}
{"smiles": "C=C(C)C1CC=C(C)/C(=N\\NC(=O)CCC(=O)Nc2ccc(C)c(C)c2)C1", "note": "(stereo not drawn)", "outcome": "inactive"}
{"smiles": "O=c1c2c([nH]c3ccccc13)CCCCCC2", "outcome": "inactive"}
{"smiles": "CC(C)CCNC(=O)Cn1c2c(c(-c3ccccc3Cl)cc1=O)CCC2", "outcome": "inactive"}
{"smiles": "FC(F)(F)C1=Nc2cccc3cccc(c23)N1", "outcome": "inactive"}
{"smiles": "CCc1nc(-c2ccc(C)nc2OC)no1", "outcome": "inactive"}
{"smiles": "CS(=O)(=O)c1ccc(C(=O)Nc2nc(-c3ccco3)c(-c3ccco3)s2)cc1", "outcome": "inactive"}
{"smiles": "COc1ccc(NC(=O)CSc2nc3c(cc2C#N)CN(C)CC3)cc1", "outcome": "inactive"}
{"smiles": "O=S(=O)(N1CCOCC1)N1CCCN(S(=O)(=O)N2CCOCC2)CC1", "outcome": "inactive"}
{"smiles": "Cc1c(C(=O)N2CCCCC2)nnn1-c1nonc1N", "outcome": "inactive"}
{"smiles": "CCOC(=O)N1CCC(N2C(=O)c3ccccc3C2Nc2ccccc2)CC1", "note": "(stereo not drawn)", "outcome": "inactive"}
{"smiles": "COc1ccc(-c2noc(Cc3ccc(Cl)cc3)n2)cc1OC", "outcome": "inactive"}
{"smiles": "COc1ccc(C(=O)n2nc(-c3ccc(Cl)cc3)nc2N)cc1OC", "outcome": "inactive"}
{"smiles": "Cc1cc(C)c2c(=N)c3ccccc3n(CCCCCCCCn3c4ccccc4c(=N)c4c(C)cc(C)nc43)c2n1", "outcome": "inactive"}
{"smiles": "COc1cccc(OC)c1OCCCc1c(C)n[nH]c1C", "outcome": "inactive"}
{"smiles": "O=C(N/C(=C/c1ccc(Cl)cc1)c1nc2ccccc2[nH]1)c1ccco1", "outcome": "inactive"}
{"smiles": "COc1cccc(C(=O)Nc2nc3ccccc3[nH]2)c1", "outcome": "inactive"}
{"smiles": "CCN(CC)C(=O)CCNS(=O)(=O)c1ccc(C)cc1", "outcome": "inactive"}
{"smiles": "Clc1ccc(-c2nnnn2-c2ccc(Cl)c(Cl)c2)cc1Cl", "outcome": "inactive"}
{"smiles": "CCc1nnc(SCC(=O)NC2CCCCC2)nc1CC", "outcome": "inactive"}
{"smiles": "Fc1ccc(-c2nnc(Cc3nnc(-c4ccc(F)cc4)o3)o2)cc1", "outcome": "inactive"}
{"smiles": "Cc1ccc2c(c1C)NC(=O)C2(O)CC(=O)c1ccc2c(c1)OCO2", "note": "(stereo not drawn)", "outcome": "inactive"}
{"smiles": "O=C(NCc1ccc2c(c1)OCO2)c1cc2ncc(Br)cn2n1", "outcome": "inactive"}
{"smiles": "CCOc1ccc(N(CC(=O)NCCC2=CCCCC2)S(=O)(=O)c2ccccc2)cc1", "outcome": "inactive"}
{"smiles": "CCNC(=O)OCC(CC)NC(=O)OCC(C)C", "note": "(stereo not drawn)", "outcome": "inactive"}
{"smiles": "Cc1cc(C)cc(-c2nnc(SCC(=O)NCc3cccs3)o2)c1", "outcome": "inactive"}
{"smiles": "CCN(CC)c1ccc(/C=C2\\C(=O)N(c3nnc(C)c(=O)[nH]3)N=C2C)cc1", "outcome": "inactive"}
{"smiles": "c1ccc(N2CCN(c3ccc4nncn4n3)CC2)nc1", "outcome": "inactive"}
{"smiles": "Cc1noc(C)c1C(=O)N1CCN(c2ncccn2)CC1", "outcome": "inactive"}
{"smiles": "CCCCc1ccc(-c2nc(N)n[nH]2)cc1", "outcome": "inactive"}
{"smiles": "COCCCN1CC23C=CC(O2)C(C(=O)O)C3C1=O", "note": "(stereo not drawn)", "outcome": "inactive"}
{"smiles": "CC1CCN(c2ccc([N+](=O)[O-])c(SCCO)c2)CC1", "outcome": "inactive"}
{"smiles": "Cc1ccc(S(=O)(=O)NCCCOC(=O)Nc2ccncc2)cc1", "outcome": "inactive"}
{"smiles": "O=C(C1CCC(CNc2c(N3CCCCC3)c(=O)c2=O)CC1)N1CCN(C2CCCCC2)CC1", "note": "(stereo not drawn)", "outcome": "inactive"}
{"smiles": "O=C(CSc1nnnn1-c1ccc2c(c1)CCC2)Nc1ccc2c(c1)OCCO2", "outcome": "inactive"}
{"smiles": "CCOC(=O)c1c(NC(=O)Cn2nnc(-c3ccccc3Cl)n2)sc(C)c1C", "outcome": "inactive"}
{"smiles": "Cc1nn(Cc2ccccc2)c(C)c1C(=O)OCC(=O)c1cc(C)n(C2CC2)c1C", "outcome": "inactive"}
{"smiles": "COC(=O)C1=CN(CC2CCCO2)C=C(C(=O)OC)C1c1ccccc1C(F)(F)F", "note": "(stereo not drawn)", "outcome": "inactive"}
{"smiles": "COc1ccc(OC)c(NC(=O)CSc2nc3ccccc3c(=O)n2CC2CCCO2)c1", "note": "(stereo not drawn)", "outcome": "inactive"}
{"smiles": "Cc1cnc(NC(=O)CSc2nnc(CNc3ccc(F)cc3)n2CC2CCCO2)s1", "note": "(stereo not drawn)", "outcome": "inactive"}
{"smiles": "[O-]/[N+](=C\\C=C\\c1ccccc1)c1ccccc1", "outcome": "inactive"}
{"smiles": "COc1ccc(C2CC(C(F)(F)F)n3nc(C(=O)NCc4c(C)nn(C)c4C)c(Cl)c3N2)cc1", "note": "(stereo not drawn)", "outcome": "inactive"}
{"smiles": "O=S1(=O)Nc2c(ccc3cccnc23)-c2ccccc21", "outcome": "inactive"}
{"smiles": "CCN(CC)c1ccc(NC2=C(Cl)C(=O)c3ccccc3C2=O)cc1", "outcome": "inactive"}
{"smiles": "O=C1CSC(c2cccnc2)N1Cc1cccnc1", "note": "(stereo not drawn)", "outcome": "inactive"}
{"smiles": "COc1ccc(OCC(=O)O/N=C(\\N)Cc2ccc(Cl)cc2)cc1", "outcome": "inactive"}
{"smiles": "CCOC(=O)CN(C(=O)CSc1nnc(COc2ccc(OC)cc2)n1CC)c1ccccc1", "outcome": "inactive"}
{"smiles": "Oc1c(C(c2ccccc2)N2CCN(Cc3ccccc3)CC2)sc2ncnn12", "note": "(stereo not drawn)", "outcome": "inactive"}
{"smiles": "Fc1ccc(C(CCCn2nnc(-c3cccnc3)n2)c2ccc(F)cc2)cc1", "outcome": "inactive"}
{"smiles": "Cc1nc2cc(NC(=O)Nc3ccc(N4CCOCC4)cc3)ccc2n1C", "outcome": "inactive"}
{"smiles": "Cc1cc(CN2C(=O)c3ccccc3C2=O)cc(N2CCOCC2)c1", "outcome": "inactive"}
{"smiles": "Oc1ccccc1/C=N/Nc1nccnc1Cl", "outcome": "inactive"}
{"smiles": "COc1ccc(/C=C/c2nnc(NC(=O)CSc3ccc(C)cc3)s2)cc1", "outcome": "inactive [at 50 µM]"}
{"smiles": "COC(=O)C(NC(=O)c1ccco1)(Nc1nc(C)cs1)C(F)(F)F", "note": "(stereo not drawn)", "outcome": "inactive"}
{"smiles": "COC(=O)c1ccc(CSc2nc3ccccc3c(=O)n2-c2ccc(OC)c(OC)c2)o1", "outcome": "inactive"}
